Laboratory results as given in PubChem BioAssay.
Activity calls are given as the source filed them.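 How the source made its calls, unless noted: active means compound raises insulin release from rat beta cells at 5 mM glucose, no numeric limit stated; inactive means the rest.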

Legend:
[1] = stimulators of nuclear beta-catenin in C2C12, primary screen, imaging, WNT3A-conditioned medium, mouse C2C12, NPC library (AID 1117326; in the data active means nuclear beta-catenin stimulation mostly above about 4.2%, no sharp cut-off; inactive means mostly below about 10%); settings: stronger effect = higher value
[2] = stimulators of insulin release from INS-1E, primary screen, cell-based, 5 mM glucose, NPC library (AID 1117329); settings: rat INS-1E insulin secretion, at 10 µM, stronger effect = higher value
[3] = growth inhibition of GSK3B-pretreated HCT116 cells – cell-based, CellTiter-Glo, 0.2 to 20 µM (AID 1117336;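 active means compounds lowering colon cancer cell viability after pretreatment blocking the GSK3B kinase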); settings: HCT116 viability after GSK3B inhibitor, at 20 µM, stronger effect = higher value
[4] = inhibition of endothelial tube formation, primary screen, imaging, VEGF stimulated, CD31 staining, tube area, NPC library (AID 1117340;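 active means compound that reduces growth-factor-driven endothelial tube area in a mixed cell culture, no cutoff stated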); settings: VEGF-stimulated ADSC/ECFC co-culture, at 10 µM, stronger effect = higher value
[5] = glucagon-like peptide 1 release enhancers, primary assay, NCI-H716 cell line, NPC library (AID 1117341;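 active means compound raises GLP1 secretion from the human gut endocrine cells, with no numeric limit stated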); settings: NCI-H716 cells, at 10 µM, stronger effect = higher value
[6] = HCT116 colon cancer cell growth inhibition, primary screen, CellTiter-Glo luminescence, NPC library (AID 1117342;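 active means compounds that lower survival of HCT116 colon cancer cells in the luminescence readout, no numeric limit stated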); settings: at 20 µM (top of the series)
[7] = CellTiter-Glo luminescent readout of SW480 viability loss, NPC library primary (AID 1117343;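 active means compounds that lower viability of the colon cancer cells in the luminescence readout, with no numeric limit stated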); settings: CellTiter-Glo luminescence; at 20 µM (top of the series) unless noted
[8] = decreased DLD-1 cellular survival, CellTiter-Glo luminescent readout, NPC compound collection, primary HTS (AID 1117346;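 active means compounds that lower survival of DLD-1 colon cancer cells in the luminescence readout, no cutoff given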); settings: DLD-1 viability, CellTiter-Glo luminescence; at 20 µM (top of the series)
[9] = survival rescue of mitochondrial mutant cells in low glucose, primary screen, MELAS cybrids, Rieske KO mouse fibroblasts, CellTiter-Glo (AID 1508586;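 active means mean z-score across replicates of 1.96 or higher in either the MELAS or the Rieske mutant cell line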;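 further: z relative to plate mean and SD of compound and empty wells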)
[10] = target: NAD(+) hydrolase SARM1 (Homo sapiens) (UniProt Q6SZW1); experiment: SARM1 TIR NADase inhibitors, cell lysate, NAD-Glo luminescence (AID 1508614;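 active means compound whose remaining NAD level is above about 45 nM, limit read from the data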); settings: SAM-TIR HEK293T lysate NADase, at 1 µM, stronger effect = higher value
[11] = target: Mitogen-activated protein kinase 7 (Homo sapiens) (UniProt Q13164); experiment: ERK5 transactivation activators in reporter cells, primary screen, cell-based, HTS (AID 1508626;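 active means luciferase signal above three times the same-plate solvent-only control wells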;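 further: luciferase driven by Gal4-ERK5 fusion binding five Gal4 sites before minimal TATA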); settings: HeLa Gal4-ERK5 transactivation, 18 h, at 5 µM, stronger effect = higher value
[12] = sensitizers of A549 cells to miR-34 induction, primary screen, imaging, A549 dox-inducible miR-34, nuclei and caspase counts (AID 1347080;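 active means compounds whose cell count with miR-34 switched on is under 0.7 times the count with it off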); settings: A549 miR-34 inducible, Hoechst nuclei count, 48 h
[13] = MELAS cybrid survival, CellTiter-Glo 48 h, stronger effect = higher value
[14] = Rieske KO mouse fibroblast survival, CellTiter-Glo 72 h

NAD(+) hydrolase SARM1 (Homo sapiens), sequence (Q6SZW1 whole entry, looked up, the tested form may be a part): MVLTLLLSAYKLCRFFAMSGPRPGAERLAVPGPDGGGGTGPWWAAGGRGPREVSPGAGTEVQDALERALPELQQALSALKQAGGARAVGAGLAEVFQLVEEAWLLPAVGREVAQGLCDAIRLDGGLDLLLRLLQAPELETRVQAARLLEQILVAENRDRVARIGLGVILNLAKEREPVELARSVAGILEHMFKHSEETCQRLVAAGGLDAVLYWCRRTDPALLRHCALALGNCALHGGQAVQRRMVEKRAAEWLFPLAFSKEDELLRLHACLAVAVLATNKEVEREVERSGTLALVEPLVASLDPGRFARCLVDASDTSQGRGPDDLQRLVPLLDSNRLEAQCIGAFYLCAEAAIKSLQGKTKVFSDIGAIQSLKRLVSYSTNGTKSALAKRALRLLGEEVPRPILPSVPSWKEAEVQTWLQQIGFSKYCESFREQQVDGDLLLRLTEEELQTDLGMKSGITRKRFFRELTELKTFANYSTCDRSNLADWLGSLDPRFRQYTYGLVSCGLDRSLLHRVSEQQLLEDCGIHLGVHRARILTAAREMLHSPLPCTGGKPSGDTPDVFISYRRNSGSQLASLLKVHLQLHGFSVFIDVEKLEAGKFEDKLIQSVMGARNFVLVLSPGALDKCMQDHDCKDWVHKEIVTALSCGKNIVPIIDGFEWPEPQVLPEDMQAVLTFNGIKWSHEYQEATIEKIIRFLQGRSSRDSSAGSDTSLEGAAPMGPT
Mitogen-activated protein kinase 7 (Homo sapiens), sequence (Q13164 whole entry, looked up, the tested form may be a part): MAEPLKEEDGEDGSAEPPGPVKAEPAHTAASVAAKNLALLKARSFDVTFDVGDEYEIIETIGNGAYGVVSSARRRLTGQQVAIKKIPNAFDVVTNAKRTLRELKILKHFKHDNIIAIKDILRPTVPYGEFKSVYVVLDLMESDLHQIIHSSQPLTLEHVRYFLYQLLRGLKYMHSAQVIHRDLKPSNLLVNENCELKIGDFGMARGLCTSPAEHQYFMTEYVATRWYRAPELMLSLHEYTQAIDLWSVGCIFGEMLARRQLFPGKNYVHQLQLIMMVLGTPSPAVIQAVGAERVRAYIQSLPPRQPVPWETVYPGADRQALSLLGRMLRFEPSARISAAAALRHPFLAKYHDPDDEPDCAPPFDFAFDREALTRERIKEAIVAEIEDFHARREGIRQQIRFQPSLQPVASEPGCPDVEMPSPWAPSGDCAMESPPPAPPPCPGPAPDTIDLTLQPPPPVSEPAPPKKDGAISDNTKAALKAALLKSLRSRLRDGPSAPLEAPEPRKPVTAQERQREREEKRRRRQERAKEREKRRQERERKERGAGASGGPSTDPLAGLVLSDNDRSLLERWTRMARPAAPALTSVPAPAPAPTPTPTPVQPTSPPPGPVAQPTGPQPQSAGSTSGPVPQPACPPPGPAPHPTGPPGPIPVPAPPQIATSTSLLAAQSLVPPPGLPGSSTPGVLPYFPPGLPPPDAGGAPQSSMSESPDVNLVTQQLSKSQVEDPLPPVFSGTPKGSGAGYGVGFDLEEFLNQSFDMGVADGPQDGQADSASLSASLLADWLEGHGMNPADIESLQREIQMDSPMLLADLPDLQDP

Structure (SMILES) | nuclear beta-catenin stimulation ([1]; at 10 µM) | nuclear beta-catenin stimulation ([1]; stimulation, at 2 µM) | insulin secretion stimulation [2] | viability decrease [3] | tube area decrease [4] | GLP1 secretion stimulation [5] | inhibition of viability [6] | viability decrease (inhibition) [7] | viability decrease (inhibition) [8] | z-score [9, 13] | z-score [9, 14] | remaining NAD [10] | luciferase signal [11] | fold change ([12]; stronger effect = lower value, cell number ratio, induced over uninduced) | fold change ([12]; measured here: relative caspase fold change +Dox/-Dox) | cell count ([12]; measured here: total cells with miR-34 induction, stronger effect = lower value) | cell count ([12]; measured here: total cells without miR-34 induction)
N#Cc1cc(NC(=O)C(=O)O)c(Cl)c(NC(=O)C(=O)O)c1 | 3.5% (inactive) | 1.2% | 2.2% (inactive) | -38.9% (inactive) | -0.9% (inactive) | -0.9% (inactive) | -4.9% (inactive) | 25.7% (inactive) | -16.9% (inactive) | -0.414 (inactive) | -0.697 |  |  |  |  |  | 
CCOCCn1c(N2CCCN(C)CC2)nc2ccccc21 | -1.8% (inactive) | 1% | 4.3% (inactive) | -10.6% (inactive) | 3.4% (inactive) | -2.3% (inactive) | 8.5% (inactive) | 6% (inactive) | -4.3% (inactive) | 0.35 (inactive) | -0.184 |  |  |  |  |  | 
O=C(NCCCN1CCOCC1)c1ccc(Cl)cc1 | 0.6% (inactive) | 1% | 1.5% (inactive) | 1.5% (inactive) | 12.7% (inactive) | -0.3% (inactive) | 0% (inactive) | 18.6% (inactive) | 1.05% (inactive) |  |  | 10 nM (inactive) |  |  |  |  | 
Cc1ncc([N+](=O)[O-])n1C | 1.7% (inactive) | 22.2% | 4.1% (inactive) | 38.9% (inactive) | -11.6% (inactive) | -0.5% (inactive) | -2.3% (inactive) | -12.5% (inactive) | -4.4% (inactive) |  |  | 10 nM (inactive) |  |  |  |  | 
CC(CN(C)C)C(C)(O)Cc1ccc(Cl)cc1 (stereo not given) | -2% (inactive) | -0.8% | 7.5% (inactive) | -15% (inactive) | 7.9% (inactive) | -2% (inactive) | 17.4% (inactive) | -0.8% (inactive) | -9.1% (inactive) | 0.453 (inactive) | -0.0123 |  |  |  |  |  | 
CC[C@H](C)[C@H](N)C(=O)O | 2.1% (inactive) | 4.3% | -0.7% (inactive) | -17.5% (inactive) | 27% (inactive) | -0.4% (inactive) | -13.2% (inactive) | 0.9% (inactive) | -7.9% (inactive) |  |  | 10 nM (inactive) |  |  |  |  | 
Cc1nc2ccccc2n1Cc1ccc(Cl)cc1 | 1.3% (inactive) | 1.1% | -3.2% (inactive) | 52.8% (active) | 62% (active) | -1.7% (inactive) | 45.2% (inactive) | 74% (active) | 40.1% (inactive) |  |  | 10 nM (inactive) |  |  |  |  | 
C=CC(C)(O)CCC=C(C)CCC=C(C)C (stereo not given) | 2.7% (inactive) | -0.9% | -0.2% (inactive) |  |  | 9.7% (inactive) |  |  |  |  |  |  |  |  |  |  | 
CC(C)=CCC[C@@](C)(O)[C@H]1CC=C(C)CC1 | 1.8% (inactive) | 4% | 3.6% (inactive) | -34.3% (inactive) | 5% (inactive) | 2.7% (inactive) | -4.77% (inactive) | -13% (inactive) | -9.9% (inactive) |  |  |  | 32 AU (inactive) |  |  |  | 
O=C(NC1CCN(CCc2c[nH]c3ccccc23)CC1)c1ccccc1 | 1% (inactive) | 2% | 1.25% (inactive) |  |  | -4.5% (inactive) |  |  |  |  |  |  |  |  |  |  | 
C[C@]12CC[C@@H]3c4ccc(O)cc4CC[C@H]3[C@@H]1CC[C@@H]2OC(=O)CCC1CCCC1 | 28.4% (inactive) | 2.5% | 0.5% (inactive) | -8.5% (inactive) | 110% (active) | 3.6% (inactive) | 6.73% (inactive) | 27% (inactive) | -23.3% (inactive) |  |  | 10 nM (inactive) | 84 AU (inactive) |  |  |  | 
Cc1c(-c2ccc(O)cc2)n(Cc2ccc(OCCN3CCCCCC3)cc2)c2ccc(O)cc12 | -3.3% (active) | 44.5% | 4.3% (inactive) | 99.8% (active) |  |  | 99.7% (active) | 102% (active) | 101% (active) | -0.437 (inactive) | 0.502 |  |  | 0.919 (inactive) | 0.888 | 6380 | 6940
